Source: PubChem BioAssay (EPA / NIEHS)
Activity calls are given as the source filed them. How the source made its calls: active means hit-call score of the fitted dose curve at least 0.9, where 1 is the maximum; inactive means score below 0.9.

Legend:
Settings in all cases: mRNA level, 48 h; actives raise or lower the signal
[1] = read-out: ABC Transporter (ABCB1), ABCB1 (gene 5243); assay: LTEA_HepaRG_ABCB1: Life Technologies and Expression Analysis (LTEA) Assay for ABC Transporter (ABCB1) using HepaRG (AID 2283460)
Outline: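 Differentiated human HepaRG cells, plated 48 h then switched to serum-free induction medium, were exposed in duplicate to eight half-log concentrations up to 100 uM in 0.5% DMSO for 48 h. ABCB1 mRNA was measured by TaqMan qRT-PCR, normalized to ACTB/GAPDH/POLR2A.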

[2] = read-out: growth arrest and DNA damage 45 (GADD45B), GADD45B (gene 4616); assay: LTEA_HepaRG_GADD45B: Life Technologies and Expression Analysis (LTEA) Assay for growth arrest and DNA damage 45 (GADD45B) using HepaRG (AID 2283461)
Outline: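 Human HepaRG monolayers receive chemicals for 48 h at eight half-log concentrations, highest 100 uM, in 0.5% DMSO. Expression is measured by TaqMan qRT-PCR and normalized to ACTB, GAPDH and POLR2A.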

[3] = read-out: ABC Transporter (ABCC3), ABCC3 (gene 8714); assay: LTEA_HepaRG_ABCC3: Life Technologies and Expression Analysis (LTEA) Assay for ABC Transporter (ABCC3) using HepaRG (AID 2283462)
Outline: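 Transcriptional change of ABCC3 in HepaRG after 48 h treatment, determined by qRT-PCR normalized to endogenous controls. Concentrations spanned eight half-log steps to 100 uM in 0.5% DMSO.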

[4] = read-out: ABC Transporter (ABCB11), ABCB11 (gene 8647); assay: LTEA_HepaRG_ABCB11: Life Technologies and Expression Analysis (LTEA) Assay for ABC Transporter (ABCB11) using HepaRG (AID 2283463)
Outline: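 Differentiated human HepaRG cells were exposed for 48 h in serum-free induction medium to eight half-log concentrations up to 100 uM in 0.5% DMSO. ABCB11 mRNA was quantified by qRT-PCR, normalized to ACTB, GAPDH and POLR2A, and fitted bidirectionally versus DMSO.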

[5] = read-out: Broad substrate specificity ATP-binding cassette transporter ABCG2 (Homo sapiens) (UniProt Q9UNQ0); assay: LTEA_HepaRG_ABCG2: Life Technologies and Expression Analysis (LTEA) Assay for ABC Transporter (ABCG2) using HepaRG (AID 2283465)
Outline: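 Differentiated HepaRG cells in serum-free induction medium were exposed for 48 h, in duplicate, to eight half-log concentrations up to 100 uM in 0.5% DMSO. ABCG2 mRNA was measured by TaqMan qRT-PCR, normalized to ACTB, GAPDH and POLR2A, and fitted bidirectionally versus DMSO.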

[6] = read-out: ATP-citrate lyase (ACLY), ACLY (gene 47); assay: LTEA_HepaRG_ACLY: Life Technologies and Expression Analysis (LTEA) Assay for ATP-citrate lyase (ACLY) using HepaRG (AID 2283466)
Outline: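 Differentiated human HepaRG cells in serum-free induction medium exposed 48 h, in duplicate, to eight half-log concentrations from 100 uM top in 0.5% DMSO; ACLY mRNA measured by qRT-PCR, normalized to ACTB, GAPDH, POLR2A, fitted bidirectionally versus DMSO.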

[7] = read-out: Peroxisomal acyl-coenzyme A oxidase 1 (ACOX1) gene, ACOX1 (gene 51); assay: LTEA_HepaRG_ACOX1: Life Technologies and Expression Analysis (LTEA) Assay for Peroxisomal acyl-coenzyme A oxidase 1 (ACOX1) gene using HepaRG (AID 2283467)
Outline: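 Differentiated human HepaRG cells were exposed in duplicate for 48 h in serum-free induction medium to eight half-log concentrations up to 100 uM in 0.5% DMSO. ACOX1 mRNA was then quantified by TaqMan qRT-PCR, normalized to ACTB, GAPDH and POLR2A.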

[8] = read-out: Bcl-2 (BAD) gene, BAD (gene 572); assay: LTEA_HepaRG_BAD: Life Technologies and Expression Analysis (LTEA) Assay for Bcl-2 (BAD) gene using HepaRG (AID 2283469)
Outline: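 Differentiated human HepaRG cells in serum-free induction medium were exposed in duplicate for 48 h to eight concentrations (top 100 uM, half-log steps, 0.5% DMSO). BAD mRNA was quantified by qRT-PCR normalised to ACTB, GAPDH and POLR2A, with bidirectional fitting versus DMSO.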

[9] = read-out: Bcl-2 (BAX) gene, BAX (gene 581); assay: LTEA_HepaRG_BAX: Life Technologies and Expression Analysis (LTEA) Assay for Bcl-2 (BAX) gene using HepaRG (AID 2283470)
Outline: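 Differentiated HepaRG cells exposed 48 h in serum-free induction medium, eight half-log concentrations from 100 uM, in duplicate, 0.5% DMSO vehicle. BAX mRNA by TaqMan qRT-PCR, normalised to ACTB, GAPDH and POLR2A.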

[10] = read-out: BCL2L11 (gene 10018); assay: LTEA_HepaRG_BCL2L11: Life Technologies and Expression Analysis (LTEA) Assay for Bcl-2 (BCL2L11) gene using HepaRG (AID 2283473)
Outline: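 Human hepatic HepaRG cultures are treated 48 h with test chemicals (maximum 100 uM, 0.5% DMSO vehicle). Expression of BCL2L11 is measured by qRT-PCR against ACTB, GAPDH and POLR2A, with activity in either direction scored relative to vehicle.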

[11] = read-out: Apolipoprotein A-V (APOA5) gene, APOA5 (gene 116519); assay: LTEA_HepaRG_APOA5: Life Technologies and Expression Analysis (LTEA) Assay for Apolipoprotein A-V (APOA5) gene using HepaRG (AID 2283474)
Outline: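 Concentration-response of APOA5 expression in HepaRG: eight half-log doses to 100 uM, 48 h, qRT-PCR normalized to ACTB/GAPDH/POLR2A, bidirectional fitting with 0.5% DMSO as baseline.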

[12] = read-out: Apoptosis regulator Bcl-2 (Homo sapiens) (UniProt P10415); assay: LTEA_HepaRG_BCL2: Life Technologies and Expression Analysis (LTEA) Assay for Bcl-2 gene using HepaRG (AID 2283475)
Outline: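 Differentiated human HepaRG cells in serum-free induction medium exposed 48 h, in duplicate, to 8-point half-log series from 100 uM in 0.5% DMSO. BCL2 mRNA by qRT-PCR (TaqMan/Fluidigm), normalized to ACTB, GAPDH, POLR2A; bidirectional fit against DMSO.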

[13] = read-out: Bcl-2 (BID) gene, BID (gene 637); assay: LTEA_HepaRG_BID: Life Technologies and Expression Analysis (LTEA) Assay for Bcl-2 (BID) gene using HepaRG (AID 2283476)
Outline: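 Gene expression by qRT-PCR in HepaRG cells after 48 h exposure, duplicate wells, eight half-log concentrations topping at 100 uM in 0.5% DMSO. Normalized to ACTB, GAPDH, POLR2A; bidirectional fitting relative to DMSO.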

[14] = read-out: Caspase-3 (Homo sapiens) (UniProt P42574); assay: LTEA_HepaRG_CASP3: Life Technologies and Expression Analysis (LTEA) Assay for cysteine-aspartic acid protease (CASP3) using HepaRG (AID 2283477)
Outline: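 Transcript-level assay: CASP3 mRNA in human HepaRG after 48 h treatment, eight half-log concentrations from 100 uM in 0.5% DMSO, quantified by qRT-PCR.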

[15] = read-out: Cytochrome P450 (CYP24A1), CYP24A1 (gene 1591); assay: LTEA_HepaRG_CYP24A1: Life Technologies and Expression Analysis (LTEA) Assay for Cytochrome P450 (CYP24A1) using HepaRG (AID 2283478)
Outline: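 Gene expression of CYP24A1 by TaqMan qRT-PCR in HepaRG after 48 h treatment, highest concentration 100 uM; activity fitted in both directions relative to DMSO vehicle.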

[16] = read-out: adenosine kinase (ADK) gene, ADK (gene 132); assay: LTEA_HepaRG_ADK: Life Technologies and Expression Analysis (LTEA) Assay for adenosine kinase (ADK) gene using HepaRG (AID 2283471)
Outline: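 Differentiated HepaRG cells dosed 48 h in serum-free induction medium, 0.5% DMSO vehicle, eight half-log concentrations from 100 uM, in duplicate. ADK mRNA by TaqMan qRT-PCR normalised to ACTB, GAPDH, POLR2A; bidirectional fit versus DMSO.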

[17] = read-out: Cytochrome P450 (CYP1A2), CYP1A2 (gene 1544); assay: LTEA_HepaRG_CYP1A2: Life Technologies and Expression Analysis (LTEA) Assay for Cytochrome P450 (CYP1A2) using HepaRG (AID 2283479)
Outline: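 In duplicate wells, HepaRG cultures maintained in 0.5% DMSO were treated 48 h across an 8-point, half-log series topping at 100 uM; phenobarbital (1 mM) served as induction control. Expression was read by qRT-PCR.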

[18] = read-out: Alpha-fetoprotein (AFP) gene, AFP (gene 174); assay: LTEA_HepaRG_AFP: Life Technologies and Expression Analysis (LTEA) Assay for Alpha-fetoprotein (AFP) gene using HepaRG (AID 2283472)
Outline: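 Differentiated human HepaRG cells exposed 48 h in serum-free induction medium, 8-point half-log series from 100 uM in 0.5% DMSO, duplicate. AFP mRNA by qRT-PCR, normalized to ACTB, GAPDH, POLR2A; bidirectional fit vs DMSO.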

[19] = read-out: Alkaline Phosphatase, Placental (ALPP) gene, ALPP (gene 250); assay: LTEA_HepaRG_ALPP: Life Technologies and Expression Analysis (LTEA) Assay for Alkaline Phosphatase, Placental (ALPP) gene using HepaRG (AID 2283468)
Outline: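 Using human liver HepaRG cells, chemicals are tested in duplicate over 48 h at half-log concentrations topping at 100 uM; phenobarbital 1 mM serves as induction control. ALPP mRNA change by qRT-PCR, bidirectional fit against vehicle.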

[20] = read-out: ABC Transporter (ABCC2), ABCC2 (gene 1244); assay: LTEA_HepaRG_ABCC2: Life Technologies and Expression Analysis (LTEA) Assay for ABC Transporter (ABCC2) using HepaRG (AID 2283464)
Outline: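 After plating and 48 h culture, HepaRG medium is replaced with serum-free induction medium and chemicals are added (8 concentrations, max 100 uM, 0.5% DMSO) for 48 h. Total RNA then undergoes qRT-PCR for ABCC2 with housekeeping normalization.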

Measured: AC50

Caspase-3 (Homo sapiens), sequence (P42574 whole entry, looked up): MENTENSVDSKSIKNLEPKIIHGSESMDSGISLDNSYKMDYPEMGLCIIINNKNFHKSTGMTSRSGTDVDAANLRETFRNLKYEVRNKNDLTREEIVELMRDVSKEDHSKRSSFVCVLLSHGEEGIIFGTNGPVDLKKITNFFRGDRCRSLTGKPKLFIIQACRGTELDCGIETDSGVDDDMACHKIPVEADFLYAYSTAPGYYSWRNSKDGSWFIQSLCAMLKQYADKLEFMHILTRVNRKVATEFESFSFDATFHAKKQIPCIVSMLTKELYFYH
Broad substrate specificity ATP-binding cassette transporter ABCG2 (Homo sapiens), sequence (Q9UNQ0 whole entry, looked up): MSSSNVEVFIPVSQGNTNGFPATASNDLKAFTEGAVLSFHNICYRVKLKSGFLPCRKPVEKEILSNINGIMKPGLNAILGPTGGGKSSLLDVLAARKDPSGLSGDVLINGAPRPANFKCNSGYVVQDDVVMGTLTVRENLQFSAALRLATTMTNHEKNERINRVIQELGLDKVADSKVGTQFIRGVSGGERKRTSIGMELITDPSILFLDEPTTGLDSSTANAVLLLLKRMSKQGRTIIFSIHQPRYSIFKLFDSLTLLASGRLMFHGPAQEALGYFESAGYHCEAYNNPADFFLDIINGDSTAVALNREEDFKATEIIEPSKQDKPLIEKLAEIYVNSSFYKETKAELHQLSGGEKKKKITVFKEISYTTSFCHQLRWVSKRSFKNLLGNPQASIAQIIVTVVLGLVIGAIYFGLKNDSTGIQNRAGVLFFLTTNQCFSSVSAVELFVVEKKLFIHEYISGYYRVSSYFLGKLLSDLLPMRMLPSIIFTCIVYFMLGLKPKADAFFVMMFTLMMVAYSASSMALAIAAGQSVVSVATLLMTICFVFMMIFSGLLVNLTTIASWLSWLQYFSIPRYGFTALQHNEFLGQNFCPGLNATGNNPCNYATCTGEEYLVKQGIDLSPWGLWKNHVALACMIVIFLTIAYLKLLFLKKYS
Apoptosis regulator Bcl-2 (Homo sapiens), sequence (P10415 whole entry, looked up): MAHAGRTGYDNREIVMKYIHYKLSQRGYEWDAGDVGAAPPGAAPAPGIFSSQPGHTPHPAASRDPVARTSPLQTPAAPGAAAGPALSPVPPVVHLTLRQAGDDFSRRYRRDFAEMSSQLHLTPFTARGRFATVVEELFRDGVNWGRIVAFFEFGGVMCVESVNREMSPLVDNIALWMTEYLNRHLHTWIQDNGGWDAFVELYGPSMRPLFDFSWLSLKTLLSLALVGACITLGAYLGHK

CCCCOC(=O)c1ccccc1C(=O)OCc1ccccc1
not listed: [16] | [17] | [18] | [19] | [20]
inactive: all other assays above

CCCCCCCCn1sccc1=O
active: [3] 73.8 µM | [4] 72.1 µM | [7] 83.8 µM | [11] 82.9 µM
not listed: [18] | [19] | [20]
inactive: all other assays above

Nc1ccc(N=Nc2ccccc2)cc1
active: [1] 15.5 µM | [2] 29 µM | [4] 13.8 µM | [5] 13 µM | [6] 13.3 µM | [7] 14 µM | [9] 6.31 µM | [10] 17.6 µM | [11] 17.7 µM | [13] 50 µM | [17] 88.2 µM
inactive: [8] | [12] | [14] | [15]

CC(C)(C)OOC(C)(C)CCC(C)(C)OOC(C)(C)C
not listed: [13] | [14] | [19] | [20]
inactive: all other assays above

ClC1=C(Cl)[C@]2(Cl)[C@H]3[C@H]([C@@H]4C=C[C@H]3C4)[C@@]1(Cl)C2(Cl)Cl
active: [5] 9.92 µM
not listed: [16] | [18] | [20]
inactive: all other assays above

O=[N+]([O-])C(Br)(CO)CO
not listed: [19] | [20]
inactive: all other assays above

CCC[CH2][Sn]([Cl])([CH2]CCC)[CH2]CCC
inactive: [2] | [3] | [6] | [8] | [13] | [14] | [15]
active: [1] 3.21 µM | [4] 2.06 µM | [5] 1.49 µM | [7] 3.11 µM | [9] 1.72 µM | [18] 0.59 µM | [10] 11.7 µM | [11] 2.03 µM | [12] 3.08 µM

CCCCCCCCOC(=O)c1ccc(C(=O)OCCCCCCCC)c(C(=O)OCCCCCCCC)c1
not listed: [17] | [18] | [19] | [20]
inactive: all other assays above

OCCCBr
not listed: [16] | [19] | [20]
inactive: all other assays above

O=[N+]([O-])c1ccc(Oc2ccc(Cl)cc2Cl)cc1
active: [4] 11.5 µM | [5] 14.5 µM | [18] 66.9 µM | [17] 27.2 µM
not listed: [1] | [16] | [19]
inactive: all other assays above

Clc1ccccc1Cl
not listed: [16] | [17] | [18] | [20]
inactive: all other assays above

Nc1ccc(Oc2ccc(N)cc2)cc1
not listed: [16] | [17] | [19] | [20]
inactive: all other assays above
